Inconclusive results are not listed. Calls of active or inactive are those of the source. The call rests on the fitted dose curve; in most records, active means well fitted inhibition curve with a large enough effect; inconclusive means small, poorly fitted or top-dose-only effect; inactive means flat fitted curve, though single readings scatter.

The subject of test [1] is HB3. Kind of test: qHTS profiling for inhibitors of Plasmodium falciparum proliferation (AID 504749). The note with it: P. falciparum in erythrocytes, SYBR Green DNA, 72 h; series mostly up to 28.7 µM. The method, boiled down:
(§1)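 Readout was DNA-dye fluorescence from lysed cultures, ex 485/em 535 nm. Parasitized red cells had grown 72 h with compound; data scaled between 0.29 uM artemisinin and DMSO wells and corrected using vehicle-only plates.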
On the technique in general: qHTS replaces the single test concentration by a dilution series.

In test [2] the test system is ICS. The test is described as above. The note with it: P. falciparum in erythrocytes, SYBR Green DNA, 72 h; series mostly up to 28.7 µM. The method, boiled down:
as §1

Test [3] relates to JCK. The description is as above. The conditions noted are these: P. falciparum in erythrocytes, SYBR Green DNA, 72 h; series mostly up to 28.7 µM. The method, boiled down:
as §1

Test [4] concerns N140. The test is described as above. The conditions noted are these: P. falciparum in erythrocytes, SYBR Green DNA, 72 h; series mostly up to 28.7 µM. The method, boiled down: as §1
Test [5] relates to PAD. Described as above. The conditions noted are these: P. falciparum in erythrocytes, SYBR Green DNA, 72 h; series mostly up to 28.7 µM. The method, boiled down: as §1
In test [6] the test system is PC15. Described as above. The conditions noted are these: P. falciparum in erythrocytes, SYBR Green DNA, 72 h; series mostly up to 28.7 µM. The method, boiled down:
as §1

Test [7] has as its system PC26. The description is as above. The note with it: P. falciparum in erythrocytes, SYBR Green DNA, 72 h; series mostly up to 28.7 µM. The method, boiled down:
as §1

The test system of test [8] is PC49. Described as above. The note with it: P. falciparum in erythrocytes, SYBR Green DNA, 72 h; series mostly up to 28.7 µM. The method, boiled down: as §1
Test [9] has as its system SC27B. The test is described as above. The note with it: P. falciparum in erythrocytes, SYBR Green DNA, 72 h; series mostly up to 28.7 µM. The method, boiled down:
as §1

In test [10] the test system is TAB109. The test is described as above. The conditions noted are these: P. falciparum in erythrocytes, SYBR Green DNA, 72 h; series mostly up to 28.7 µM. The method, boiled down: as §1
Test [11] relates to TAB113. The test is described as above. The note with it: P. falciparum in erythrocytes, SYBR Green DNA, 72 h; series mostly up to 28.7 µM. The method, boiled down: as §1
Test [12] deals with TAB165. Described as above. The note with it: P. falciparum in erythrocytes, SYBR Green DNA, 72 h; series mostly up to 28.7 µM. The method, boiled down:
as §1

Test [13] relates to W2. The description is as above. The conditions noted are these: P. falciparum in erythrocytes, SYBR Green DNA, 72 h; series mostly up to 28.7 µM. The method, boiled down: as §1
Test [14] has as its system CRL-7250. As to the kind of experiment: Cytotoxic Profiling of Annotated Libraries Using Quantitative High-Throughput Screening (AID 1296008). On max response: on the % scale 0 is the no-effect control and ±100 the full control effect. The conditions noted are these: Five cell lines viability, CellTiter-Glo ATP luminescence, 48-72 h; max response: active compounds read low. The method, boiled down: (§2)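 Cells exposed to compounds for 48 or 72 hr at 37 degrees Celsius. Viability read as ATP-coupled luminescence with CellTiter-Glo after 10 min at room temperature.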
For orientation: In ATP-based viability assays light output follows the ATP content of the culture.

The subject of test [15] is HEK293. Described as above. The note with it: Five cell lines viability, CellTiter-Glo ATP luminescence, 48-72 h; max response: active compounds read low. The method, boiled down: as §2
Test [16] concerns HaCat. The description is as above. The conditions noted are these: Five cell lines viability, CellTiter-Glo ATP luminescence, 48-72 h; max response: active compounds read low. The method, boiled down: as §2
In test [17] the test system is NIH3T3. Described as above. The note with it: Five cell lines viability, CellTiter-Glo ATP luminescence, 48-72 h; max response: active compounds read low. The method, boiled down: as §2
Test [18] deals with P93_24. Kind of test: qHTS profiling for inhibitors of Plasmodium falciparum proliferation (AID 504749). The conditions noted are these: P. falciparum in erythrocytes, SYBR Green DNA, 72 h; series mostly up to 28.7 µM. The method, boiled down:
as §1

Test [19] concerns P94_40. The test is described as above. The conditions noted are these: P. falciparum in erythrocytes, SYBR Green DNA, 72 h; series mostly up to 28.7 µM. The method, boiled down: as §1
The test system of test [20] is KB-3-1. Kind of test: Cytotoxic Profiling of Annotated Libraries Using Quantitative High-Throughput Screening (AID 1296008). On max response: on the % scale 0 is the no-effect control and ±100 the full control effect. The note with it: Five cell lines viability, CellTiter-Glo ATP luminescence, 48-72 h; max response: active compounds read low. The method, boiled down: as §2
Further: nearly all actives have a fitted effect of over 60% in size.
Potency means the concentration at half of the fitted maximal effect.

In the case of `NS(=O)(=O)c1ccc(Cl)c(S(N)(=O)=O)c1`, the Potency result in [1], in test [2], in [3], in [4], in [5] and in test [6] was “inactive” in each case. The Potency result in [7], in test [8], in [9], in test [10], in test [11] and in [12] was “inactive” throughout. Moreover, the Potency result in test [13] is “inactive”. For the same compound, the max response was -4.09% (inactive) in test [14], -3.23% (inactive) in test [16] and -4.55% (inactive) in test [17]. Moreover, the result in [15] was inactive.

Consider `CN1CCc2cccc3c2[C@H]1Cc1ccc(O)c(O)c1-3`, for which the Potency is 11.2 µM (active) in [1]; 2.82 µM (active) in [2]; 10 µM (active) in test [4]; 7.94 µM (active) in test [18]; 3.98 µM (active) in test [19]; 11.2 µM (active) in test [5]. The Potency was 8.91 µM (active) in test [6]; 15.1 µM (active) in test [7]; 8.91 µM (active) in test [10]; 7.08 µM (active) in test [12]; 3.01 µM (active) in test [13]; 23.7 µM (active) in test [15]. For the same compound, the max response in test [14] is -21.4% (inactive); in test [20], 10.6% (inactive).

In the case of `CCN(CC)CCOc1ccc2c(c1)C(=O)c1cc(OCCN(CC)CC)ccc1-2`, the Potency in test [1] is 11.2 µM (active); in test [18] it was 11.2 µM (active); in test [7] it was 9.53 µM (active); in [10], 5.01 µM (active); in test [11], 11.2 µM (active); in test [13], 13.5 µM (active). For the same compound, the Potency in [14] is 23.7 µM (active); in [15] it was 7.5 µM (active). Besides, the max response in [20] was 41.3% (inactive).

Consider `COc1ccc(CCN(C)CCCN2CCc3cc(OC)c(OC)cc3CC2=O)cc1OC`, for which the Potency result in [1], in [3], in test [4], in test [19], in test [5] and in test [6] was “inactive” each time. The Potency entry in test [7], in test [8], in test [9], in test [10], in test [11] and in [12] was “inactive” each time. Further, the max response in test [14] is -0.711% (inactive); in test [16], -7.19% (inactive); in [17], 3.6% (inactive). Besides, the call in [15] was inactive.

In the case of `CN(C)CCN1C(=O)c2ccccc2N(C)c2ccccc21`, the Potency result in [1], in test [2], in test [3], in test [5] and in test [6] was “inactive” in each case. Besides, the Potency in test [13] was 2.13 µM (active). For the same compound, the max response in [14] was -7.77% (inactive); in [15] it was -1.88% (inactive); in test [20], 3.06% (inactive); in test [17] it was -0.0642% (inactive).

As for `CCCCC(CC)COC(=O)/C=C/c1ccc(OC)cc1` (stereo not given), the Potency result in test [1], in [2], in test [3], in test [4], in test [18] and in test [19] was “inactive” each time. Moreover, the Potency entry in test [5], in [6], in test [7], in test [8], in [9] and in test [10] was “inactive” each time. For the same compound, the Potency entry in test [11], in test [12] and in test [13] was “inactive” in each case. Further, the max response in [14] is -9.77% (inactive); in [15], -2.18% (inactive); in test [20], 15% (inactive); in test [17], -7.17% (inactive).

Regarding `O=C(Nc1ccc([N+](=O)[O-])cc1)Nc1ccc([N+](=O)[O-])cc1`, the Potency in [2] is 2 µM (active); in test [13], 2.39 µM (active); in test [15], 8.41 µM (active). Also, the Potency entry in test [3], in [4], in test [18], in test [19], in test [5] and in test [6] was “inactive” each time. The Potency entry in test [7], in [8], in test [9], in test [10], in [11] and in [12] was “inactive” throughout. Also, the max response in [14] is -8.01% (inactive). For the same compound, in test [16], the result was inactive.

Turning to `C[C@]12CCC(=O)C=C1C=C[C@@H]1[C@@H]2CC[C@@]2(C)[C@H]1CC[C@@]21CCC(=O)O1`, the values for the Potency in test [14] and in test [15] were 7.5 µM (active) and 9.44 µM (active), respectively. For the same compound, the max response in test [20] was -4.54% (inactive).

With `CN1CCC(OC(c2ccccc2)c2ccccc2)CC1`, the Potency result in [1], in test [3], in test [5] and in [9] was “inactive” throughout. Also, in [13], the Potency was 3.22 µM (active). In addition, the call in test [14] and in test [17] was inactive. In addition, the max response in [15] is -17.7% (inactive); in test [20] it was -12.2% (inactive).

Turning to `Nc1ccc(S(=O)(=O)NCc2ccccc2)cc1`, the Potency entry in test [1], in test [2], in [3], in test [4], in test [18] and in test [19] was “inactive” throughout. For the same compound, the Potency result in [5], in test [6], in test [7], in [8], in [9] and in [10] was “inactive” throughout. Moreover, the Potency entry in [11], in test [12] and in test [13] was “inactive” in each case. The max response in test [14] is -13.3% (inactive); in test [15], 3.66% (inactive); in test [20] it was -2.49% (inactive); in test [17], -0.659% (inactive).

In the case of `COc1cc(NS(=O)(=O)c2ccc(N)cc2)ncn1`, the Potency result in test [1], in test [2], in test [3], in test [4], in [18] and in test [19] was “inactive” in each case. Further, the Potency result in [5], in [6], in test [7], in [8], in [9] and in test [10] was “inactive” throughout. The Potency entry in test [11], in test [12] and in test [13] was “inactive” throughout. Also, the outcome in test [14] was inactive. For the same compound, the max response in [15] is -0.739% (inactive); in [20] it was -8.34% (inactive); in [17], -12.1% (inactive).

On to `COC(=O)C(c1ccccc1Cl)N1CCc2sccc2C1` (stereo not given), for which the Potency result in test [3], in test [6] and in test [8] was “inactive” throughout. In addition, the max response in test [14] is -10.1% (inactive); in test [15], 4.89% (inactive); in test [16], 4.22% (inactive); in test [17], -4.69% (inactive).

On to `CCOC(=O)c1c(N)sc2c1CCN(Cc1ccccc1)C2`, for which the Potency in test [1] was 3.55 µM (active); in test [2], 5.01 µM (active); in test [3], 11.2 µM (active); in [4] it was 12.6 µM (active); in test [18] it was 5.01 µM (active); in [19] it was 5.62 µM (active). Moreover, the Potency in test [7] was 5.36 µM (active); in [8], 5.01 µM (active); in test [9], 10 µM (active); in test [10] it was 4.47 µM (active); in test [11], 11.2 µM (active); in [12], 5.01 µM (active). The values for the Potency in test [13], in [14] and in test [15] were 4.78 µM (active), 18.8 µM (active) and 11.9 µM (active), respectively. The max response in [20] was -15.4% (inactive).

For the origin of these results see PubChem BioAssay (NCATS).
